Screening data (PubChem)
JMJD2E inh: blocks human JMJD2E demethylase activity; JMJD2E catalytic domain, FDH-coupled NADH fluorescence (FDH is formaldehyde dehydrogenase); AID 2147; B2RXH2; Potency, µM (highest dose often 57.1 µM), for the others: at the top dose activity change, negative = inhibition, usual class: inhibitors; actives 1.6% (n = 230,000); active = well fitted inhibition curve with a large enough effect, not every such curve was filed as active; inconclusive = small, poorly fitted or top-dose-only effect, or another doubt; inactive = no such curve, though single readings can be large or run the other way;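 note: potency is the fitted concentration of half-maximal effect; 0% = wells with enzyme and -100% = buffer wells without enzyme; nearly all actives have a fitted effect of over 50% in size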
PI5P4Ka inh: inhibitors of human PI5P4K alpha. max response, %. P48426. actives 1.2% (n = 330,000). PI5P4Kalpha enzyme, ADP-Glo luminescence, 60 min; stronger effect = lower value; active = max response of -50% or lower; inconclusive = between -30% and -50%; inactive = -30% or higher; note: value at the top dose of about 77 µM; % is set by controls: 0 for no effect and ±100 for the full control effect
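Human PI5P4Kalpha with substrate in 0.038 M HEPES pH 7.4, 0.28 mM EGTA, 0.1% CHAPS, 5% DMSO; reaction started with 5 microM ATP (final), 60 min at room temperature. ADP formed read by ADP-Glo luminescence.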
BAZ2B block: inhibitors of human BAZ2B bromodomain; Q9UIF8; AlphaScreen BAZ2B-H3K14Ac peptide displacement; Potency, µM (series often up to 114 µM), for the others: at the top dose activity change, negative = inhibition, most hits filed as inhibitors; actives 4.4% (n = 360,000); AID 504333; note: potency is the fitted concentration of half-maximal effect; % is set by controls: 0 for no effect and ±100 for the full control effect; nearly all actives have a fitted effect of over 60% in size
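AlphaScreen displacement: compounds (up to 110uM) incubated 30 min at room temperature with a preformed 50 nM BAZ2B/50 nM biotinylated H3K14Ac peptide complex in PBS pH 7.4 with Tween-20. Donor and acceptor beads at 10 ug/mL final added, 20 min light-protected before reading.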
L3MBTL1 block: L3MBTL1 (human) inhibition; AlphaScreen L3MBTL1–H3K9me1 peptide binding; Potency, µM (highest dose often 57.1 µM), for the others: at the top dose activity, negative = inhibition, hits mostly inhibitors; actives 0.66% (n = 230,000); note: potency is the fitted concentration of half-maximal effect; % is set by controls: 0 for no effect and ±100 for the full control effect; nearly all actives have a fitted effect of over 60% in size
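AlphaScreen assay: L3MBTL1 (50 nM final) was preincubated 30 min at room temperature with biotinylated H3(1-15)K9me1 peptide (75 nM final), then 30 min with library compounds; streptavidin donor and nickel chelate acceptor beads (10 ug/mL final) added, 30 min dark.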
JMJD2A Tudor inh: JMJD2A Tudor domain (human) inhibition | O75164 | AID 504339 | Potency, µM (series often up to 114 µM), inactives show at the top dose activity change, negative = inhibition, most hits filed as inhibitors | actives 4.4% (n = 390,000) | AlphaScreen JMJD2A-Tudor / H3K4me3 peptide binding; note: potency is the fitted concentration of half-maximal effect; % is set by controls: 0 for no effect and ±100 for the full control effect; nearly all actives have a fitted effect of over 50% in size
HP1b binding inh: inhibitors of HP1-beta chromodomain binding to methylated histone tails | actives 0.56% (n = 390,000) | AlphaScreen HP1-beta / biotin-H3K9me3 peptide binding | P83916 | AID 540317 | Potency, µM (titrated, usually from 114 µM), for inactives: top-dose activity change, negative = inhibition, actives largely listed as inhibitors; note: potency is the fitted concentration of half-maximal effect; nearly all actives have a fitted effect of over 70% in size
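Compound inhibition of the preformed complex between 50 nM HP1-beta and 50 nM biotinylated H3K9me3 peptide was read by AlphaScreen. Buffer was PBS pH 7.4 with 0.01% Tween-20. Incubations ran 30 min at room temperature, with 10 ug/mL donor/acceptor beads.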
* = called active by the depositor; u = inconclusive; x = not tested or not shown; [ ] = remark or other dose. In the library only some 5.7% were active in any assay of this set; here they are far more common. Unless noted, calls come from the whole dose curve; as a rule, active = well fitted inhibition curve with a large enough effect; inconclusive = small, poorly fitted or top-dose-only effect; inactive = no such curve, though single readings can be large or run the other way.

SMILES	JMJD2E inh	PI5P4Ka inh	BAZ2B block	L3MBTL1 block	JMJD2A Tudor inh	HP1b binding inh
NCCCC[C@@H](C(=O)N1CCNCC1)n1cc(CN)nn1	x	-21	-2%	12%	-8%	32%
COCCN(C(=S)Nc1cccc(C)c1)C(C)c1cccnc1 (configuration not stated)	-4%	7	-3%	x	-10%	30%
Cc1cc(C(=O)CSc2nnc(CCC(N)=O)n2C)c(C)n1C1CC1	x	8	-7%	-7%	-19%	9%
S=C(NNc1cccc(Cl)c1)NC1CCCCC1	3%	1	35µM*	-19%	8.9µM*	u
CCN(C(=O)CSc1nnc(CNc2cccc(OC)c2)n1C1CCCCC1)C1CCS(=O)(=O)C1 (configuration not stated)	x	7	0%	x	-17%	15%
COC(=O)C1=NN(C(=O)c2ccc(Cl)cc2)C(O)(c2ccccc2)C1 (configuration not stated)	u	x	6%	-13%	-35%	1%
Fc1ccc(CN2CCN(c3ncccn3)CC2)cc1	u	x	u	x	10µM*	u
COc1cccc(NC(=O)[C@H](CC(C)C)NC(=O)[C@@H]2Cc3ccccc3CN2)c1	x	7	u	x	79µM*	4%
CC(C)(C=O)C1=CC(=O)c2ccccc2C1=O	4%	-52*	50µM*	-11%	25µM*	5µM*
Cc1cn(C)c(CC(=O)Nc2cccc(Cl)c2C)c1C(=O)O	x	x	-17%	x	-22%	30%
Cc1cccc(NC(=O)c2sc(-n3nc(C)c(CCC(C)C)c3C)nc2C)c1C	x	x	-3%	x	12%	56%
CN1C=CC=C/C1=C1/SC(=S)N(Cc2ccccc2)C1=O	1%	1	40µM*	u	u	u
O=C(OCc1cc(=O)n2nc(C3CCCCC3)sc2n1)c1ccccc1Cl	x	x	1%	x	-4%	46%
CC1C(c2ccc3c(c2)OCO3)c2cc3c(cc2OC1N1CCOCC1)OCO3 (configuration not stated)	x	7	x	x	18µM*	u
C=C/C(C)=C/CC1C(=C)CCC2C(C)(C(=O)O)CCCC12C (configuration not stated)	9%	u	-34%	x	56µM*	20%
O=C1CC(c2nnc(Cc3ccc(F)cc3Cl)o2)CN1c1ccccc1 (configuration not stated)	x	x	-11%	x	-17%	15%
Cc1[nH]c2ccccc2c1N=Nc1ccc(F)cc1	-9%	59	32µM*	-2%	89µM*	u
CCc1ccccc1NC(=O)[C@H](Cc1ccccc1)N1Cc2ccccc2C1=O	x	x	-15%	x	-1%	57%
Cc1oc2c(c(C)cc3oc(=O)c(CC(=O)NCCc4ccccc4F)c(C)c32)c1C	x	x	-1%	x	-9%	35%
CC(C)C[C@@H](CNCC(=O)[C@H](CC(=O)O)NC(=O)c1[nH]cnc1C(=O)N[C@H](CN)CC(C)C)NC(=O)c1nc[nH]c1C(=O)N[C@@H](Cc1ccccc1)C(=O)O	x	-20	x	x	50µM*	-14%
C#CCOCCOCCOCCNc1nc(N2CCN(C(=O)[C@H](Cc3cc4ccccc4[nH]3)n3cc([C@@H](N)C(C)CC)nn3)CC2)nc(N2CCN(C(=O)[C@H](Cc3cc4ccccc4[nH]3)n3cc([C@@H](N)CC(C)C)nn3)CC2)n1 (some centres not stated)	-18%	x	35µM*	u	x	x
Cc1[nH]c2ccccc2c1N=Nc1cc(C(=O)O)cc(C(=O)O)c1	7%	-9	u	u	-21%	-11%
CN(C)S(=O)(=O)c1cccc(-c2nn(-c3ccccc3)cc2/C=C2\SC(=S)NC2=O)c1	-12%	-86*	32µM*	-16%	40µM*	u
C#CCOCCOCCOCCNc1nc(N2CCN(C(=O)CCCCCCCCCCNC(=O)[C@H]([C@@H](C)CC)n3cc(CCCCCN)nn3)CC2)nc(N2CCN(C(=O)CCCCCCCCCCNC(=O)[C@H]([C@@H](C)CC)n3cc(CCCCN=C(N)N)nn3)CC2)n1	x	x	56µM*	-11%	x	x
COc1cc(C2c3c(-c4cc(C)ccc4O)n[nH]c3C(=O)N2CCCO)ccc1OCCC(C)C (configuration not stated)	x	x	-18%	x	-27%	30%
SMILES	JMJD2E inh	PI5P4Ka inh	BAZ2B block	L3MBTL1 block	JMJD2A Tudor inh	HP1b binding inh
COc1ccc(-c2n[nH]c(=S)n2-c2ccc(Br)cc2)cc1OC	x	9	-32%	1%	50µM*	6%
C#CCOCCOCCOCCNc1nc(N2CCN(C(=O)[C@H](CCCCN)n3cc([C@@H](N)CC(N)=O)nn3)CC2)nc(N2CCN(C(=O)[C@H](CCCCN)n3cc([C@@H](N)CC(N)=O)nn3)CC2)n1	x	-2	x	2%	79µM*	40%
COc1ccc(CNc2nc3c(-c4ccc(C)cc4)nnn3c3ccccc23)cc1	x	x	-2%	x	-2%	39%
O=C1/C(=C\c2cc(Cl)c(O)c(Cl)c2)SC(=S)N1Cc1ccccc1	x	-102*	50µM*	x	50µM*	u
O=C(O)CCC(=O)Nc1ccc(N2CCCCC2)c(C(=O)O)c1	u	3	10%	1%	-12%	32%
COc1ccc(/C=N/NC(=O)c2c(C)nc3ccc(Cl)cn23)cc1OC	x	5	0%	x	1%	46%
NC(=NCCc1c[nH]c2ccccc12)NC(=O)c1ccc(Cl)cc1	-12%	22	79µM*	u	u	-11%
COC(=O)c1ccc(C2Nc3cccc4cccc(c34)N2)cc1	8.9µM*	u	35µM*	u	20µM*	45µM*
COc1ccccc1-n1c(-c2cn(C)nc2C)n[nH]c1=S	1%	-12	-1%	-5%	22µM*	15%
O=C(Oc1ccc(Cl)c2cccnc12)c1ccco1	7%	2	50µM*	x	-18%	42%
CN(C)CCCNCC(=O)c1c(-c2ccccc2)n(C)c2ccccc12	x	3	21%	x	4.5µM*	u
O=C1c2c(O)cc(O)cc2OC(c2ccc(O)c(O)c2)C1O (configuration not stated)	8.9µM*	x	x	x	x	x
O=C(OC[C@H]1O[C@@H](OC(=O)c2cc(O)c(O)c(OC(=O)c3cc(O)c(O)c(O)c3)c2)[C@H](OC(=O)c2cc(O)c(O)c(OC(=O)c3cc(O)c(O)c(O)c3)c2)[C@@H](OC(=O)c2cc(O)c(O)c(OC(=O)c3cc(O)c(O)c(O)c3)c2)[C@@H]1OC(=O)c1cc(O)c(O)c(OC(=O)c2cc(O)c(O)c(O)c2)c1)c1cc(O)c(O)c(OC(=O)c2cc(O)c(O)c(O)c2)c1	x	x	0.79µM*	0.1µM*	x	x
O=C(NCc1ccncc1)C(=O)NCC1OCCCN1S(=O)(=O)c1ccccc1 (configuration not stated)	-1%	-10	0%	4%	-19%	19%
NC(=O)c1ccccc1NC(=O)C1CCCN(c2ncnc3onc(-c4ccc(F)cc4)c23)C1 (configuration not stated)	x	x	5%[57.1 µM]	x	-11%	28%
COCCCNC(=O)CCCn1c(=O)c2ccccc2n(CC(=O)Nc2ccc(C)cc2Cl)c1=O	x	x	-26%	x	-6%	13%
Cc1ccc(N=Nc2c(N)nn3c(N)c(C#N)c(C)nc23)cc1	0%	u	-39%	1%	56µM*	66%
COc1ccc(C2NC(=O)c3ccccc3N2)cc1COc1ccc(NC(C)=O)cc1 (configuration not stated)	x	x	x	x	-13%	x
CCc1cc(-c2nnn(CCC3COCCO3)c2CC)cc(CC)c1-c1cn(CCc2c[nH]c3ccccc23)nn1 (configuration not stated)	x	-2	x	x	x	x
